# Hits are enriched below; roughly 2.2% of the tested compounds scored in any of these assays.
# APP transl inh: APP translation inhibition; AID 1285; SH-SY5Y APP 5'UTR-luciferase reporter, luminescence; 0.82% of 190,000 active; inhibition, % at 2 µM;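 active = inhibition above a set limit, derived from the sample mean plus 3 SD, cut at about 45% in these data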
# IEC-6 tox: counter-screen for KLF5 inhibitors: cytotoxicity in IEC-6 cells | IEC-6 cytotoxicity, luminescence viability | inhibition, % at 5 µM | AID 1825 | 0.78% of 290,000 active; in the data active = inhibition above about 22%;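 note: 0% = plate median of test compound wells and 100% = cytotoxic reference compound wells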
# Ba/F3 V617F tox: loss of viability in JAK2V617F-driven Ba/F3 cells | Ba/F3 EpoR-JAK2V617F viability, ATP luminescence | inhibition, % at 5.6 µM | 1.1% of 220,000 active | AID 1446;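 active = inhibition above the campaign mean plus 3 SD over all tested compounds, cut at about 24% in these data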;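 note: cytokine-independent growth of Ba/F3 cells driven by EpoR plus mutant JAK2; 0% = DMSO-treated cells and 100% = JAK inhibitor I control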
# aSyn UTR inh: MLPCN primary screen, SNCA 5' untranslated region. alpha-synuclein 5'UTR reporter, inhibitor activity. inhibition, % (tested at 7.5 µM). 0.82% of 300,000 active. AID 1813; in the data active = inhibition above about 60%;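 note: H4 neuroglioblastoma cells stably carrying SNCA 5'UTR luciferase fusion; 0% = DMSO wells and 100% = positive control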
# KLF5 inhibitor: inhibitors of KLF5 expression. 0.23% of 290,000 active. inhibition, % at 5 µM. DLD-1 KLF5 promoter-luciferase reporter, luminescence;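 active = inhibition above a per-plate limit of that plate's mean compound inhibition plus 3 SD, cut at about 60% in these data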;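 note: 0% = DMSO wells and 100% = LY294002 at 200 µM; higher means less KLF5 promoter-driven luciferase light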
# BaF3 parental: parental Ba/F3 viability inhibition as JAK2V617F counter-screen | CellTiter-Glo ATP luminescence | inhibition, % at 5.6 µM | 1.1% of 220,000 active;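 active = inhibition above a per-campaign cutoff, the mean inhibition of all tested compounds plus 3 SD, cut at about 27% in these data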;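 note: 0% = DMSO wells and 100% = JAK Inhibitor I control wells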
# An asterisk follows results filed as active; ? = inconclusive; nt = no result shown.
SMILES,APP transl inh,IEC-6 tox,Ba/F3 V617F tox,aSyn UTR inh,KLF5 inhibitor,BaF3 parental
COc1ccc(/C=C/C(=O)c2cc(F)ccc2OC(=O)c2ccc(OC)c(OC)c2)cc1OC,-4,0,2,9,-22,3
c1coc(CNc2nc(-c3cccs3)cs2)c1,-40,3,1,107*,-54,3
Cc1ccccc1-n1cnc2cc(NCc3cccs3)ccc21,-12,-4,-1,-31,-15,6
COc1ccc2[nH]c(C)c(CCN(Cc3cccs3)C(=S)Nc3ccccc3)c2c1,1,2,34*,16,-4,46*
Cc1ccc(C(C)NC(=S)NC2CCCCC2)c(C)c1 (centres undefined),nt,-12,nt,4,-14,nt
CN(CCCC(=O)N1CCCC(C(N)=O)C1)S(=O)(=O)c1ccc(F)cc1 (centres undefined),nt,-1,nt,-14,-26,nt
Cc1ccc(NC(=S)NNC(=S)Nc2ccc(C)cc2C)cc1,92*,6,82*,113*,-22,30*
CCC1CCCCN1C(=O)c1ccc2c(c1)C(=O)N(c1ccc(C)cc1)C2=O (centres undefined),nt,-4,nt,-9,-2,nt
O=C(CSc1ncnc2nc[nH]c12)c1ccc([N+](=O)[O-])cc1,nt,15,36*,10,-2,23
OCC1(CCCc2ccccc2)CCN(Cc2cnc(N3CCOCC3)s2)CC1,-8,-2,-2,-57,-23,64*
CC(=O)N1CCN(c2ccc(NC(=O)c3ccc4c(c3)OCO4)cc2)CC1,8,-1,-3,6,-13,2
COc1ccc(-c2c[n+](CC(=O)OC3CC(C)CCC3C(C)C)c3n2CCC3)cc1 (centres undefined),2,13,99*,-20,22,82*
COc1ccc(OC)c(-n2nnnc2SCC(=O)N2CCN(C(=O)c3ccco3)CC2)c1,3,0,1,10,-25,41*
CCCCCCCCCCOC(=O)Cn1c(COc2ccc(Cl)cc2)[n+](C)c2ccccc21,nt,3,nt,83*,-21,nt
CC[C@@H](C)[C@H](CNC)NC[C@@H](Cc1cccc2ccccc12)NCCc1cccc(C(F)(F)F)c1,nt,-6,nt,125*,-14,nt
CN1/C(=C/C(=O)C2CC2)C(C)(C)c2ccccc21,-16,-3,-1,nt,-7,41*
N#CC1=C(N)Oc2cc3ccccc3cc2C1c1cccs1 (centres undefined),-18,7,-1,-21,-2,4
Cc1nc2ccccc2c(=O)n1/N=C/c1c(O)ccc2oc3c(c12)CCCC3,6,0,-3,86*,-32,1
Cc1cc(C(=O)Cn2nnc3ccccc3c2=O)c(C)n1-c1ccccc1F,-197,-2,46*,?,-26,52*
CC(=O)N1/C(=C/c2ccc(N(C)C)cc2)C(=O)c2ccccc21,81*,21,2,-48,21,-8
OC(c1ccccc1)(c1ccccc1)c1ncc[nH]1,nt,nt,nt,-3,nt,nt
CC[N+]1=C(C)C(C)(C)c2cc(C)ccc21,6,13,65*,-7,-79,72*
CCC(C)(C)n1nnnc1CN1CCC(c2nc3ccc(C)cc3[nH]2)CC1,-1,11,-4,22,-44,3
C(=N\Nc1nc2ccccc2[nH]1)/c1cccc2cccnc12,nt,0,91*,73*,26,50*
O=C(NCCCCCCNC(=O)N1CCCCCC1)N1CCCCCC1,-7,14,50*,-25,-20,55*
SMILES,APP transl inh,IEC-6 tox,Ba/F3 V617F tox,aSyn UTR inh,KLF5 inhibitor,BaF3 parental
COc1ccc2sc3c(=O)[nH]c4ccccc4c3c2c1,1,8,2,63*,-13,4
c1ccc(-n2ncc3c(N4CCCCC4)ncnc32)cc1,-115,0,-3,94*,8,2
COc1ccc(Cl)cc1NC(=O)CN(C)C(=O)c1cc2ccccc2cc1O,nt,nt,nt,-6,nt,nt
CN1/C(=C\C=[N+](C)c2ccccc2)C(C)(C)c2ccccc21,10,5,75*,16,-21,66*
Cc1ccc(-n2c(-c3ccccc3)c[nH]c2=S)cc1,-11,-7,-1,-2,-8,2
Fc1ccc(-c2nc3ccccc3[nH]2)cc1,-103,4,2,-96,-117,63*
Nc1nc(N)c2c(ccc3nccc32)[nH]1,nt,71*,94*,49,4,102*
c1ccc(-c2cc(N3CCCCC3)ncn2)cc1,-45,6,-2,-135,-58,3
COc1cccc(-c2nnc(NC(=O)c3cccc(F)c3)o2)c1,nt,nt,nt,11,nt,nt
CCN(CC)Cc1ccc(NC(=O)c2sc3cc(Cl)ccc3c2Cl)cc1,nt,0,0,104*,-16,0
CCCc1cc(C(=O)N2CCCC(Nc3ccc(C)c(C)c3)C2)n(C)n1 (centres undefined),nt,-6,nt,12,-26,nt
CCCCCCCCCCOC(=O)Cn1c(COc2cccc(C)c2)[n+](C)c2ccccc21,nt,8,nt,65*,-17,nt
COc1ccc(N2C(=O)CCC(C(=O)O)C2c2ccc(F)cc2)cc1 (centres undefined),-14,1,2,-1,-3,7
CN1CCN(C2Cc3ccc(F)cc3Sc3cc(F)c(Cl)cc32)CC1 (centres undefined),nt,nt,nt,102*,nt,nt
Cc1ccc(S(=O)(=O)NC(CC(=O)n2nc(C)cc2C)c2ccccc2)cc1 (centres undefined),3,4,-3,2,-28,4
COc1ccc(N2CC(O)(c3ccc(F)cc3)[N+]3=C2CCCC3)cc1 (centres undefined),-16,2,-1,-3,-15,5
COC(=O)c1cc(C(=O)N2CCN(c3ncccn3)CC2)cc([N+](=O)[O-])c1,nt,-5,nt,15,-8,nt
CCn1cc(C(=O)N2CCN(c3ccc(F)cc3)CC2)c2cc(OC)c(OC)cc2c1=O,48*,-6,-6,11,-19,-3
O=C1CSc2ccc(C(=O)Nc3cccc(S(=O)(=O)Nc4ccc(Br)cc4)c3)cc2N1,7,4,17,-1,8,44*
O=C(c1ccc(CS(=O)Cc2ccc(Cl)cc2)o1)N1CCN(c2cccc(Cl)c2)CC1 (centres undefined),nt,-3,nt,-5,-9,nt
CC(=O)Nc1cccc(NC(=O)CCN2C(=O)c3ccccc3S2(=O)=O)c1,nt,nt,nt,6,nt,nt
O=C(Nc1ccc(S(=O)(=O)N2CCOCC2)cc1)c1ccc([N+](=O)[O-])s1,nt,nt,nt,-43,nt,nt
COc1ccc(C2N=C(N)N=C(N)N2c2ccc(C)cc2)cc1 (centres undefined),-2,-4,-1,-3,-13,0
COc1ccc(CN2CCNC(=O)C2CC(=O)N(C)Cc2ccon2)c(F)c1 (centres undefined),nt,-4,nt,-6,-5,nt
CCOc1cc(/C=C(/C#N)C(=O)Nc2ccc(O)cc2)cc(Br)c1O,-4,2,3,84*,-10,0
CCn1c(=O)cc(OCC(=O)NCCCN2CCCC2=O)c2ccccc21,nt,4,nt,-11,-32,nt
COc1ccc(S(=O)(=O)N2CCCCC2)cc1NC(=O)c1ccc([N+](=O)[O-])o1,56*,-5,-2,-29,-25,5
CCOc1ccc(CN=C(N)N=C(N)N)cc1Cl,-22,-1,21,9,5,27*
c1ccc(-c2c[n+]3c(n2-c2ccccc2)CCC3)cc1,nt,-4,71*,13,-16,65*

# High-throughput results as filed in PubChem BioAssay.
